biological target: AMP-activated protein kinase, AMPK (Homo sapiens) (UniProt P54646+O43741+P54619+Q9UGJ0+Q9Y478+Q13131+Q9UGI9); experiment: AMP-dependent Kinase enzyme assay. An in vitro enzyme assay that detects ADP turnover that is directly proportional to AMPK activity. This uses naive AMPK that is activated during the assay with MK-8722; assay type: functional; design: scale not given: direction of the effect not stated beside the values; details: 30 µM

Row | SMILES | Percent Effect [%]
1 | Cc1nc2c(c(NC(C)c3nnn[nH]3)n1)Cc1ccccc1OC2 (stereo not given) | -6.31
2 | CC(C)(C)c1ccc(C(=O)NCCCNC(=O)c2cnccn2)cc1 | 8.31
3 | CN(CCc1ccccc1)c1cnn(CC2COCCO2)c(=O)c1 (stereo not given) | 8.71
4 | CCc1cc(=O)[nH]c(-c2ccc(NC(C)COC)nc2)n1 (stereo not given) | -2.5
5 | OC1CCN(C2CCN(c3ccc(Cn4ccnc4)cn3)CC2)CC1 | -3.24
6 | N#CC1COCCN1C(=O)c1ccc2[nH]cnc2c1 (stereo not given) | -8.21
7 | CN1CCN(C(=O)CCn2ncc3ccccc32)CC(C(N)=O)C1 (stereo not given) | 7.38
8 | O=C(Cc1ccsc1)N1CCC[C@@H]1Cn1c(=O)oc2ccccc21 | 28.3
9 | CNS(=O)(=O)CC(=O)NCc1cc2c(s1)CCC(C)(C)C2 | -1.02
10 | O=C(Nc1ccccc1OCCc1ccccn1)N1CCOCC(O)C1 (stereo not given) | 2.87
11 | CN(CCCOc1ccccc1Cl)C(=O)CN1CCCCCC1=O | 9.36
12 | CCCn1cc(-c2cc(C(=O)N(C)C)c3ccc(C)cc3n2)cn1 | 11.6
13 | Cc1cc(NC(C)c2n[nH]c(C)n2)n2nc(C)c(C)c2n1 (stereo not given) | 20.5
14 | CN(CCOc1ccccc1)C(=O)Nc1cccn(C)c1=O | -59.2
15 | O=C(CCOc1ccc(Cl)cc1)NCCCn1cccn1 | -3.71
16 | NC(=O)C1Cc2ccccc2CN1CCC(=O)N1CCc2ccccc21 (stereo not given) | -3.92
17 | OCc1csc(N2C[C@@H](CN3CCCCCC3)[C@@H](CO)C2)n1 | -3.32
18 | c1cn(-c2nccnc2C2CCCN(C3CCOCC3)C2)cn1 (stereo not given) | 10.1
19 | CC(O)C(=O)N1CCC(c2[nH]ncc2-c2ccccc2)CC1 (stereo not given) | -11.2
20 | CNC(=O)c1cn2cc(-c3cccc(Cl)c3)n(CC3CC3)c(=O)c2n1 | -3.37

Row | SMILES | Percent Effect [%]
21 | c1cc(CN2CCC[C@@H](Cn3nnc(-c4cnccn4)n3)C2)ccn1 | 6.31
22 | O=C(NCCCn1ccnc1)C1COCC(=O)N1Cc1ccccc1 (stereo not given) | 3.38
23 | Cc1noc(C(C)C)c1C(=O)N1CCC(n2cccn2)CC1 | 4.03
24 | CN1C[C@@H]2CC[C@H](CC1=O)N2C(=O)c1cc2ccccc2[nH]c1=O | 5.77
25 | CN(Cc1csc(-c2cccs2)n1)CC(O)CO (stereo not given) | 5.86
26 | CCc1nnc2n1CCN(C(=O)C(C)Oc1ccc(C#N)cc1)C2 (stereo not given) | 10.6
27 | CCC(C)NC(=O)Nc1cccc(OCCCC#N)c1 (stereo not given) | -4.6
28 | COc1cccc(O[C@H]2CCN(c3nc(C)cc(C)n3)CC[C@@H]2O)c1 | 1.31
29 | CCc1n[nH]c(C(=O)N2CCC3(CCCN(CCOC)C3=O)C2)c1C (stereo not given) | 6.73
30 | CC(O)C1CCN(C(=O)CCOc2ccccc2F)CC1 (stereo not given) | 4.43
31 | CN(C)Cc1ccc(C(=O)N2CCCC(COc3ccc(F)cc3)C2)o1 (stereo not given) | 7.84
32 | OCC1(CCOc2ccccc2)CCN(c2ccc(Cl)cn2)CC1 | -2.64
33 | CC(C)c1cc(NC(CCO)c2ccccc2)n2nccc2n1 (stereo not given) | 13.4
34 | COc1nccc(N2CC[C@@H](N3CCC(O)CC3)[C@H](O)C2)c1C#N | 5.62
35 | Nc1nc(CCCNC(=O)c2ccccc2C2CCNC2)cs1 (stereo not given) | -5.1
36 | CC1CC(NS(=O)(=O)c2ccc(C(F)(F)F)nc2)C1 (stereo not given) | 19.9
37 | CNc1nc(C(=O)N2CCCn3nc(C(=O)N4CCCC4)cc3C2)cs1 | 10.6
38 | NC(=O)COc1ccc(CN2CCC3(CC2)[C@H](O)C[C@@H]3O)cc1Cl | 8.11
39 | CN(C)CC1(O)CCCN(C(=O)Cn2nc3ccccc3n2)CC1 (stereo not given) | -12.7
40 | CCN(Cc1ccoc1)C(=O)Nc1ccccc1CN(C)C(C)=O | 2.94
